Test results reported in PubChem BioAssay (EPA / NIEHS).
The source made the active and inactive calls. How the source made its calls: active means hit-call score of the fitted dose curve at least 0.9, where 1 is the maximum; inactive means score below 0.9.

Read-out: Fatty acid synthase (Homo sapiens) (UniProt P49327)
Test: LTEA_HepaRG_FASN: Life Technologies and Expression Analysis (LTEA) Assay for Fatty Acid Synthase (FASN) using HepaRG (AID 2283448)
Conditions: mRNA level, 48 h; actives raise or lower the signal
Experimental: LTEA_HepaRG is a cell based, multiplexed-readout assay that uses HepaRG, a human liver cell line, with measurements taken at 48 hours after chemical dosing on a 96-well plate.LTEA_HepaRG_FASN is one of 102 assay component(s) measured in the LTEA HepaRG cell culture assay. It is a marker of Steatosis.Data from the assay component LTEA_HepaRG_FASN was analyzed into 1 endpoint. This assay endpoint, LTEA_HepaRG_FASN, was analyzed with bidirectional fitting relative to DMSO as the negative control and baseline of activity. Using a type of inducible reporter, measures of mRNA induction for gain or loss-of-signal activity can be used to understand regulation of transcription factor activity. To generalize the intended target to other relatable targets, this assay endpoint is annotated to the lyase intended target family, where the subfamily is fatty acid synthase.
A total of 1060 chemcials from the ToxCast library were tested in eight-point concentration-response experiments. Cell culture and cytotoxicity assays were conducted at Thermo Fisher Scientific's Custom Services facility (Madison, WI). A single lot of human HepaRG cells (Thermo Fisher Scientific, Frederick, MD) was used for the cell culture experiments. 96-well format collagen type I coated plates of human HepaRG cells were prepared using established methods. Briefly, cryopreserved HepaRG cells were thawed, plated at a density of approximately 100,000 cells/well in HepaRG Thaw, Plate, and General Purpose media (HPRG770, Thermo Fisher Scientific), and incubated for 48 hours. 0.5% DMSO was selected as vehicle control to balance the requisite need of DMSO in HepaRG cultures to maintain differentiation (for example, baseline metabolism, proportions of hepatocytes vs. cholangiocytes), while enabling further hepatic receptor pathway activation (for example, PXR and CAR) in response to chemical exposure. 48 hours after plating, the culture medium was replaced with HepaRG Serum-Free Incudtion Media. Cells were exposed to each test chemical in duplicate and maintained in CO2 incubators for another 48 hours. Chemical plates were thawed to room temperature and 200x concentrations of treatment groups were prepared. 8-point conentration-reponse curves were made with the highest exposure at 100 uM, followed by half-log dilutions, all in 0.5% DMSO. Each test plate contained variouse controls, induction positive controls (1mM phenobarbital), cytotoxicity positive controls ([…] aflatoxin B1), vehicle controls (0.5% DMSO), and total lysis controls (0.5% DMSO). Cell morphology images were taken using an Essen IncuCyte FLR automated microscope, with six 96-well plates imaged in about 24 minutes. Images were captured and exported and JPEG files. Spent culture media was transfered to black-well plates for the LDH assay, and remaining media was sorted at -80 C for later use. Cells were treated with RLT buffer and frozen until shipped for gene expression analysis. Total RNA was isolated from the cell suspension in 75 uL of Buffer RLT (Qiagen, Germantown, MD 20874) by Quintiles/Expression Analysis (Durham, NC) using a custom isolation procedure. Total RNA from each plate well was transferred to a preamplification plate. Fluidigm's 96.96 Dynamic ArrayTM (Fluidigm, Amsterdam, the Netherlands) technology was used for gene expression analyses by quantitative reverse transcription polymerase chain reaction (qRT-PCR, performed by Quintiles/Expression Analysis, Durham, NC)89. Standard TaqManTM Assays (Applied Biosystems/ThermoFisher Scientific, Foster City, CA) were used to assess the expression of 93 genes selected based on their selectivity and sensitivity to important hepatic receptors known to be modulated by environmental chemicals; importance in human hepatocyte functionality; and hepatotoxicity. […]

Sequence of Fatty acid synthase (Homo sapiens) (P49327 whole entry, looked up): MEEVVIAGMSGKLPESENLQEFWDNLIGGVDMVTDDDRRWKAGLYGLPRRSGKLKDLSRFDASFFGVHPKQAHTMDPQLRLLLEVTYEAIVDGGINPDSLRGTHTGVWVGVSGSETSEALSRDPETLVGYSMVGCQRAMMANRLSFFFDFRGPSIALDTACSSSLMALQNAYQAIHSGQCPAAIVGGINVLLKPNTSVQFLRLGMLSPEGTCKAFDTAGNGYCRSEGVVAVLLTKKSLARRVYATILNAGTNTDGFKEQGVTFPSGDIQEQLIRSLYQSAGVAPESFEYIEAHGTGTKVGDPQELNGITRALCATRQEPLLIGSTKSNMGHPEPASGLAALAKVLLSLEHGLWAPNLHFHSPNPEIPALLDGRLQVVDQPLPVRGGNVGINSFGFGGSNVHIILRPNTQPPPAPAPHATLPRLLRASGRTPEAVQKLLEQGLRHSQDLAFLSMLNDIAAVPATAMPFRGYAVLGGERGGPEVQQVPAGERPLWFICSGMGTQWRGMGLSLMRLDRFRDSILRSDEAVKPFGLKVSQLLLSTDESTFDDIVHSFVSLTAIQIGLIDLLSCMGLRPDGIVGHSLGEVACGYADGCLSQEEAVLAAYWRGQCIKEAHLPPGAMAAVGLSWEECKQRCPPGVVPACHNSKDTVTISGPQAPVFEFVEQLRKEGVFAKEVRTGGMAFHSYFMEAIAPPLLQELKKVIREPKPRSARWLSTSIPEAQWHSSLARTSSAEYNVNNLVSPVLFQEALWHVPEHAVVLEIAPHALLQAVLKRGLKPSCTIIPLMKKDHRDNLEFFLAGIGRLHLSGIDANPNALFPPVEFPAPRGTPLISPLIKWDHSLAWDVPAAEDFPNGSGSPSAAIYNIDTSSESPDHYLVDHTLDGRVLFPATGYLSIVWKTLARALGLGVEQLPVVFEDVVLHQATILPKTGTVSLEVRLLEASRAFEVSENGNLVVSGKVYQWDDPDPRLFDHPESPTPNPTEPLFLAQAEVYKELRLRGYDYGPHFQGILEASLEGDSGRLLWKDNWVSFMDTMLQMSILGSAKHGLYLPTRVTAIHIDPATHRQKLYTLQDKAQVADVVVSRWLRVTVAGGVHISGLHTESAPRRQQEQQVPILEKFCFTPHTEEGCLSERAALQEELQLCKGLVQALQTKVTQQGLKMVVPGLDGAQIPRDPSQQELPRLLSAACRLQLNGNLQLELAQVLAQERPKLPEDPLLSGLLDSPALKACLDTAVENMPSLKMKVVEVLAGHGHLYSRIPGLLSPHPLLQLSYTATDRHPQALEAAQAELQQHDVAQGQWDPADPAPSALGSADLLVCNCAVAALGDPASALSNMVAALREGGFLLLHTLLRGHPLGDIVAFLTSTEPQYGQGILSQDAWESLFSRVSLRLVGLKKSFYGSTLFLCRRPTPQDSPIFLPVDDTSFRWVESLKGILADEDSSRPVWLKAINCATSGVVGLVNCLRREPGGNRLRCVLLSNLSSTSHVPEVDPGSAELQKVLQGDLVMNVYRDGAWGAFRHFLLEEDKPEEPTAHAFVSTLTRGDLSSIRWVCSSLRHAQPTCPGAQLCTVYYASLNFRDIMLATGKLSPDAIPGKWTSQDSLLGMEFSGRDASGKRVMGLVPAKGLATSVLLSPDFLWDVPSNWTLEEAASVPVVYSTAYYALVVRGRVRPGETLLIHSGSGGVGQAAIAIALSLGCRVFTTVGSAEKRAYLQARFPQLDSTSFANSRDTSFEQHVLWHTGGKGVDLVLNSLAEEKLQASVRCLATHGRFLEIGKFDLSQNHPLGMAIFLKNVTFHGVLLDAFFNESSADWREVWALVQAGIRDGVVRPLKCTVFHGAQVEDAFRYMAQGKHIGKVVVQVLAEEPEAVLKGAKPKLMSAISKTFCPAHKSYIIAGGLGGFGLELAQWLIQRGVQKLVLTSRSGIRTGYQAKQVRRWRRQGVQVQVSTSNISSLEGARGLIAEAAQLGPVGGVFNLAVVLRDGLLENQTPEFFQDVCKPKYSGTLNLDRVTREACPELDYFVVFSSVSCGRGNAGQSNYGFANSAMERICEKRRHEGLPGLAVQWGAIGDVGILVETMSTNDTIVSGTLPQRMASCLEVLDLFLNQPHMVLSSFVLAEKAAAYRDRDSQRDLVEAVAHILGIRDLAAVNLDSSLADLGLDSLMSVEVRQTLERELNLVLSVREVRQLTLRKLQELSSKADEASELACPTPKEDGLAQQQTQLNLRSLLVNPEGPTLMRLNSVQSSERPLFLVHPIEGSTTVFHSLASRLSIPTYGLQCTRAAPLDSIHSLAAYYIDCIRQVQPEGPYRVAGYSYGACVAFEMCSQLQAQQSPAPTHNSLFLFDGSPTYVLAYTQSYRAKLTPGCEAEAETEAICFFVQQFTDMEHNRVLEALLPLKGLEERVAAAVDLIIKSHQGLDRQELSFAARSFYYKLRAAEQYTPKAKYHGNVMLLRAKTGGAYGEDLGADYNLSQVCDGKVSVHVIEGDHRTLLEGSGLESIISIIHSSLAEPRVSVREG

Row | SMILES | outcome | AC50
1 | O=c1c(-c2ccc(O)cc2)coc2cc(O)cc(O)c12 | inactive | –
2 | Cc1cccc2ccccc12 | inactive | –
3 | CCCCCCCC[Si](OCC)(OCC)OCC | inactive | –
4 | COCC(C)OCC(C)OCC(C)O (stereo not given) | inactive | –
5 | c1ccc2ccccc2c1 | inactive | –
6 | COc1cc(C(=O)NC2CCN(C)CC2)ccc1Nc1ncc2c(n1)N(C1CCCC1)CC(F)(F)C(=O)N2C | – | 46.5 µM (active)
7 | CCCCOC(=O)c1ccc(O)cc1 | inactive | –
8 | Oc1ccc2ccccc2c1 | inactive | –
9 | CN1C(=O)CC[C@H]1c1cccnc1 | inactive | –
10 | CC(O)CC(C)(C)O (stereo not given) | inactive | –
11 | Clc1ccccc1C(c1ccccc1)(c1ccccc1)n1ccnc1 | – | 23.1 µM (active)
12 | CCCOC(=O)c1cc(O)c(O)c(O)c1 | inactive | –
13 | CC/C(=C(/CC)c1ccc(O)cc1)c1ccc(O)cc1 | – | 50 µM (active)
14 | CO[C@H]1/C=C/O[C@@]2(C)Oc3c(C)c(O)c4c(O)c(c(/C=N/N5CCN(C)CC5)c(O)c4c3C2=O)NC(=O)/C(C)=C\C=C\[C@H](C)[C@H](O)[C@@H](C)[C@@H](O)[C@@H](C)[C@H](OC(C)=O)[C@@H]1C | inactive | –
15 | CN(C)c1ccc(C(=C2C=CC(=[N+](C)C)C=C2)c2ccc(N(C)C)cc2)cc1 | – | 3.9 µM (active)
16 | CC(C)(C)c1cc(/C=C2\SC(N)=NC2=O)cc(C(C)(C)C)c1O | – | 12.2 µM (active)
17 | CCCCCCCCN(C)CCCCCCCC | inactive | –
18 | O=C1c2ccccc2C(=O)N1CCc1noc(-c2ccc(CN3CCCCCC3)s2)n1 | inactive | –
19 | Cc1cc2c(cc1C(F)(F)F)N(C(=O)Nc1ccc(Oc3cccnc3C)nc1)CC2 | inactive | –
20 | COc1ccc2cc(S(=O)(=O)N[C@H](CC(=O)N[C@H](Cc3ccc(CN4[C@H](C)CCC[C@@H]4C)cc3)C(=O)N(C)C(C)C)c3ccc4c(c3)OCO4)ccc2c1 | inactive | –

Row | SMILES | outcome | AC50
21 | CC(C)(C)c1csc(-c2cc3cc(OCc4ccccc4CC(=O)O)ccc3o2)n1 | – | 84 µM (active)
22 | O=C=NCCCCCCN=C=O | inactive | –
23 | Cc1ccc2oc(CN(Cc3ccccc3)C(=O)Nc3c(F)cc(F)cc3F)c(-c3ccc(Cl)cc3)c2c1 | inactive | –
24 | c1ccc2n[nH]nc2c1 | inactive | –
25 | CC(C)(c1cc(Br)c(O)c(Br)c1)c1cc(Br)c(O)c(Br)c1 | inactive | –
26 | O=c1[nH]sc2ccccc12 | inactive | –
27 | O=C(O)c1ccccc1C(=O)OCc1ccccc1 | inactive | –
28 | CCCCCc1ccc(N)cc1 | inactive | –
29 | Cc1ccc(C(C)C)cc1 | inactive | –
30 | Cc1ncc(CO)c(CO)c1O | inactive | –
31 | COc1cccc([C@H](O)C2CCN(CCc3ccc(F)cc3)CC2)c1OC | inactive | –
32 | O=C(O)c1ccccc1-n1cc(C(=O)O)c(=O)c2cc(Nc3c(F)cc(F)cc3Cl)c(Cl)cc21 | inactive | –
33 | Oc1ccccc1 | inactive | –
34 | Cc1occc1C(=O)Nc1ccc(C(=O)N2CCC(F)(F)/C(=C\C(=O)N3CCC(N4CCCCC4)CC3)c3ccccc32)cc1 | – | 19.4 µM (active)
35 | O=c1ccc2ccccc2o1 | inactive | –
36 | O=C(O)Cn1c(=O)n(Cc2ccc(Br)cc2F)c(=O)c2ccc(Cl)cc21 | inactive | –
37 | CCCCCCCCCCCO | inactive | –
38 | CC[C@@H]1C[C@H](N(Cc2cc(C(F)(F)F)cc(C(F)(F)F)c2)C(C)=O)c2cc(C(F)(F)F)ccc2N1C(=O)OC(C)C | inactive | –
39 | CCCCCCCCCCCCO | inactive | –
40 | O=C1CCC(C2CCCCC2)CC1 | inactive | –
